Screens: PubChem, Center for Chemical Genomics, University of Michigan
Dicer processing – inhibitors of Dicer pre-microRNA processing, primary screen, biochemical, cat-ELCCA, chemiluminescence; AID 1347074, 2019; cat-ELCCA pre-miR-21 Dicer processing; hits give high values; actives 6% (n = 47,000); z-score at 25 µM; Endoribonuclease Dicer (Homo sapiens), Q9UPY3; in the data active = z-score above about 3, passing the limit was not always enough;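 also: higher signal means more uncleaved substrate so more Dicer inhibition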
Target sequence (Q9UPY3 whole entry, looked up): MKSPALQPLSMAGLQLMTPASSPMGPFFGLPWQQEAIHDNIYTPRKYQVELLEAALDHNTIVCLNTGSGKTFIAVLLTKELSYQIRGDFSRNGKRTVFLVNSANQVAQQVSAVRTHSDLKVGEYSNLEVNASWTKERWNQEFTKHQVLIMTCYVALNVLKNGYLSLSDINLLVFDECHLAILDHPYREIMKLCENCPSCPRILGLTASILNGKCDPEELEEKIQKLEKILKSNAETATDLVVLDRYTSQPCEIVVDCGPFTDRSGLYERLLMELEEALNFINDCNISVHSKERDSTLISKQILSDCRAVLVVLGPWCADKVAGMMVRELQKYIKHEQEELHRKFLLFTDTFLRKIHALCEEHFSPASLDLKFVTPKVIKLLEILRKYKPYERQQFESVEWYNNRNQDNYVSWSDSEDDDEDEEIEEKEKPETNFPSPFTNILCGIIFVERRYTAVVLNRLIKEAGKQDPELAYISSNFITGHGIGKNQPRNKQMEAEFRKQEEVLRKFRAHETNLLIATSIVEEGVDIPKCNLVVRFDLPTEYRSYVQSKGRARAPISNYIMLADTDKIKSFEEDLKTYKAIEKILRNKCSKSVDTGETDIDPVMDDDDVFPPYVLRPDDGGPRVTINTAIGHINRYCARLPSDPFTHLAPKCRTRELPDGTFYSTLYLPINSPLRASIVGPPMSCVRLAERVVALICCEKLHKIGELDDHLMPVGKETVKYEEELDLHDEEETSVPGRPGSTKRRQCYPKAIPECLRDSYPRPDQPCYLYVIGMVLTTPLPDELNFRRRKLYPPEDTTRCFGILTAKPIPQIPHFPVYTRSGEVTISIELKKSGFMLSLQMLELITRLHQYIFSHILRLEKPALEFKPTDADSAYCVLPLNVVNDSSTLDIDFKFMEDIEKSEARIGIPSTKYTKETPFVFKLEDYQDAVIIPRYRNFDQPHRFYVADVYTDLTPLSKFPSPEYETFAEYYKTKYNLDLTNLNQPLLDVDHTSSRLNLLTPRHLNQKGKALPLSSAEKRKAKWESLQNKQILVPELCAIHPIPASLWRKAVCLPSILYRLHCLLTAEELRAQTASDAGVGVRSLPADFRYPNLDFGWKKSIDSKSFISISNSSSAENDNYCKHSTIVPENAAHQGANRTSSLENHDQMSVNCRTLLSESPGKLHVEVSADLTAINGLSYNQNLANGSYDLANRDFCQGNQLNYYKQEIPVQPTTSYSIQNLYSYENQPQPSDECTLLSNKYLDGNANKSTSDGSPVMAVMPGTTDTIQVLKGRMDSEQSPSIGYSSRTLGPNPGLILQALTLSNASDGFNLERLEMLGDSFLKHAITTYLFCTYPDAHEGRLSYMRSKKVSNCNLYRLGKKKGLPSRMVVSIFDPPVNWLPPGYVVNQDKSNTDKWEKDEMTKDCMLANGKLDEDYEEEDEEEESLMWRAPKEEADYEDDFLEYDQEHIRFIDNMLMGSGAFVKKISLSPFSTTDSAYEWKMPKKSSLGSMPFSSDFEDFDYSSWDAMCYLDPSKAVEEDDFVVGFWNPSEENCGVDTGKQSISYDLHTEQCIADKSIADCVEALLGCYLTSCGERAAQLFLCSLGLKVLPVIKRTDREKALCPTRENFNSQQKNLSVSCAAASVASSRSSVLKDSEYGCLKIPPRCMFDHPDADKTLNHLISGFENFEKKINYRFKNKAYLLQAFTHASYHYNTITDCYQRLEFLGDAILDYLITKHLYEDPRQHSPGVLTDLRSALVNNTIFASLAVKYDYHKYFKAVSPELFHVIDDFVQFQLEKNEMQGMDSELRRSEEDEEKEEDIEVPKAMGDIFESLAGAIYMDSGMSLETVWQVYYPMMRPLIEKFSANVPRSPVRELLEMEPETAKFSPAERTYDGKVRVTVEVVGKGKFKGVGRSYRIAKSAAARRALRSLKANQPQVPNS
Hits are given with their value; . = inactive. Only a selection was taken, and hits are over-represented in it overall.

SMILES	Dicer processing
O=C(Cc1c(F)cccc1Cl)NC(=O)NCCc1c(F)cccc1Cl	.
Cc1nn(C)c(Oc2ccc(F)cc2)c1[N+](=O)[O-]	.
O=C(O)CCSc1nc2ccccc2[nH]1	.
CCOc1ccc(C2Nc3ccccc3NC3=C2C(=O)CC(c2ccccc2)C3)cc1 (centres undefined)	3.63
C/C(=N\O)C(C)(C)Nc1cc(C(F)(F)F)cc(C(F)(F)F)c1	.
Cc1cc(C)n(C(=O)CCCCC(=O)n2nc(C)cc2C)n1	.
Cc1cc2oc3c(c(=O)c2cc1C)C(c1ccc(O)cc1)N(c1ccccn1)C3=O (centres undefined)	.
COc1cccc(CNCc2ccc3c(c2)OCO3)c1OC	.
O=c1[nH]c(-c2ccccc2)nc(=S)[nH]1	.
CCOC(=O)C1=C(C)NC2=C(C(=O)c3ccccc32)C1c1ccc(OCC(=O)O)c(Cl)c1 (centres undefined)	.
Cc1ccc(C(=O)Nc2cc3c(oc2=O)CC(C)(C)CC3=O)cc1	.
CC(C)(C)NCC(O)Cn1c2ccccc2c2ccccc21 (centres undefined)	.
O=c1oc2cccnc2n1Cc1ccccc1	.
O=C(Nc1cccc(Cl)c1)N1CCc2ccccc2C1	5.96
Cc1ccc(NC(=O)c2ccccc2)c(OC(=O)c2ccccc2)c1	.
CCOC(=O)Cc1cc(C)[nH]c1C(=O)OCC	.
COc1ccc(-c2nc(SCc3ccccc3)n(S(C)(=O)=O)n2)cc1	5.19
Cc1cc(Cl)ccc1NC(=S)NNC(=O)c1ccccc1Cl	.
Clc1ccc(CSc2ncc(Sc3ncccn3)c(-c3ccc(Cl)cc3)n2)cc1	.
COc1ccc(/C(O)=C2/C(=O)C(=O)N(CCN3CCOCC3)C23C(=O)N(C)c2ccccc23)cc1 (centres undefined)	3.5
Cc1ccc(C2=NN3C(C2)c2ccccc2OC3c2ccc(F)cc2)o1 (centres undefined)	.
N#Cc1cnn(-c2ccc(C(F)(F)F)cc2[N+](=O)[O-])c1N	.
O=C(COc1ccccc1)NC1C(=O)N2C(C(=O)O)=C(Cl)CSC12 (centres undefined)	.
COc1cc(C(F)(F)F)c(C(N)=O)cn1	.
COc1ccc(C2Oc3c(OC)cccc3C3CC(c4cc(OC)ccc4O)=NN32)cc1 (centres undefined)	.
SMILES	Dicer processing
O=C(/C=C/Sc1c(Cl)cccc1Cl)c1ccc(Br)cc1	.
CC(=O)Nc1cc2cc(NS(=O)(=O)c3ccc(Cl)cc3)ccc2oc1=O	.
CCOc1ccc(OCc2ccc(C(=O)NC(C)(C)C)o2)cc1	3.4
Fc1cccc(Cl)c1CSC1=NCN(C2CC2)CN1	.
Cc1ccc(S(=O)(=O)Oc2c(Cc3ccccc3)c(=O)n(C)c3ccccc23)cc1	3.8
S=C(N/N=C/c1[nH]ncc1Br)Nc1ccccc1	4.15
COC(=O)CSc1cc(C)c(Cl)cc1C	.
O=C(Nc1ccc(Oc2ncnc3cc(Cl)ccc23)nc1)c1ccc(F)cc1	.
CCOc1ncnc2c1sc1nc(C)cc(C)c12	.
Cc1ccc(NC(=S)NC(C)(C)C)cc1F	3
CC(=O)Oc1ccc(OC(C)=O)c2c1C(=O)c1ccccc1C2=O	.
Cc1nc(N2CCCC2)ncc1S(=O)(=O)c1ccc(Cl)cc1	.
COC(=O)c1scc2c(=O)cc(C(F)(F)F)[nH]c12	.
C=CCN1C(=O)C(O)(CC(=O)c2ccc3c(c2)OCCO3)c2ccccc21 (centres undefined)	.
Nc1ccccc1N1C(=O)c2cccc3cccc(c23)C1=O	.
O=S(=O)(NNC(=S)Nc1ccccc1F)c1ccc(Cl)cc1	.
COc1ccccc1C1CCN(c2ccc(/C=C/C(=O)NCc3ccccc3)cc2[N+](=O)[O-])CC1	.
COc1ccccc1CN1CCN(Cc2ccc3c(c2)OCO3)CC1	4.2
Cc1ccccc1-c1nnc(SCc2ccc(F)cc2)o1	.
CCOC(=O)Nc1c(C(=O)OCC)[nH]c2ccc(OC)cc12	5.2
CC(C)(C)/C(O)=C/c1nc2ccccc2[nH]c1=O	.
CCOC(=O)C1(C)C=C(Nc2ccc(OCC)cc2)C(=O)N1c1ccc(OCC)cc1 (centres undefined)	3.17
N#Cc1cc2nc(O)c(O)nc2cc1[N+](=O)[O-]	.
O=C(O)c1ccc2c(c1)C1C=CCC1C(c1ccc(Cl)cc1)N2 (centres undefined)	.
CCOC(=O)c1sc(NC(=O)c2sc3ccccc3c2Cl)nc1C	.
SMILES	Dicer processing
CC1=C(C(=O)OCCc2ccccc2)C(c2ccc(O)cc2)C2=C(CC(C)(C)CC2=O)N1 (centres undefined)	.
COC(=O)c1ccc(CSCCN)o1	.
CC1=C(C(=O)OCC2CCCO2)C(c2cccc(Cl)c2)C2=C(CC(C)(C)CC2=O)N1 (centres undefined)	.
Clc1ccc2c(c1)C1C=CCC1C(c1ccccc1)N2 (centres undefined)	.
CCOC(=O)c1c(C)n(-c2cccc(Br)c2)c2ccc(O)cc12	6.5
O=c1c2ccccc2nc(/C=C/c2ccc(O)cc2)n1Cc1ccccc1	.
O=C(CCSc1nnc(NC(=O)Cn2c(=O)sc3ccccc32)s1)Nc1ccccc1	.
OCCCNNC(=S)Nc1ccc(Cl)cc1Cl	.
Cc1ccc(Cl)c(NC2=CC(=O)CC(C)(C)C2)c1	.
Cc1ccc(NC(=S)NNC(=S)NC2CC3CCC2C3)c(C)c1 (centres undefined)	.
CCc1c2ccc(C)n2cc[n+]1CC(=O)c1ccccc1	.
